# The source made the active and inactive calls. Unless noted, how the calls were made is not given here.
# Columns and labels:
# [1] = anti-His antibody binders, primary screen, artefact control for SMM control protein annotation, biochemical, small-molecule microarray, 635 nm fluorescence (AID 1128); settings: anti-His Alexa647 antibody binding, higher = more signal;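 further: score merges feature fluorescence with signal-to-noise for each printed compound spot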
# [2] = tested on: Human papillomavirus type 1a E7 protein (residues 1-88); experiment: HPV1a E7 small-molecule binders, primary screen, biochemical, small-molecule microarray, residues 1-88, 635 nm (AID 1129); settings: small-molecule microarray binding, fluorescence 635 nm; higher = more signal
# [3] = target: Focal adhesion kinase 1 (Homo sapiens) (UniProt Q05397); experiment: small-molecule microarray binders of FAK, primary screen, biochemical, 635/667 nm fluorescence, BSA, DTT (AID 1130); settings: PTK2 binding, 635 nm fluorescence, higher = more signal;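 further: composite of spot emission at 667 nm and signal to noise over triplicate slides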
# [4] = tested on: Fibrinogen (Alexa647-labelled); experiment: fibrinogen binders on compound microarrays, profiling panel, artefact control for SMM control-protein annotation, biochemical, small-molecule microarray, 635/667 nm fluorescence (AID 1131); settings: fibrinogen-A647 binding fluorescence, higher = more signal;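 further: z-score merges 667 nm fluorescence with per-spot signal-to-noise over triplicate slides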
# [5] = target: Follistatin (Homo sapiens) (UniProt P19883); experiment: follistatin binders on small-molecule microarrays, primary screen, biochemical, small-molecule microarray, 635/667 nm fluorescence (AID 1132); settings: FST binding, 635 nm fluorescence, higher = more signal
# [6] = target: Fibroblast growth factor 2 (Homo sapiens) (UniProt P09038); experiment: FGF2 binders on small-molecule microarrays, primary screen, biochemical, small-molecule microarray, 635/667 nm fluorescence (AID 1133); settings: small-molecule microarray binding, FGF2, fluorescence 635/667; higher = more signal
# [7] = mitochondrial membrane potential change in A549 cells, profiling panel, cell-based, JC-1 fluorescence, basal, 24 h, 100 nL (AID 1138); settings: higher = more signal;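 further: A549 lung adenocarcinoma cells under basal conditions with no added stimulus; test concentration not given here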
# Lefty1 = Lefty1 binders on small-molecule microarrays, primary screen, biochemical, small-molecule microarray, 635/667 nm fluorescence (AID 1139); settings: small-molecule microarray binding, fluorescence 635/667; higher = more signal
# [8] = tested on: wheat germ agglutinin (Triticum aestivum), Alexa647-labelled; experiment: wheat germ agglutinin binders on compound microarrays, profiling panel, artefact control for SMM control-protein annotation, biochemical, small-molecule microarray, 635/667 nm fluorescence (AID 1140); settings: WGA-A647 binding, 635 nm fluorescence, higher = more signal;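 further: score merges 667 nm feature emission with signal to noise over triplicate slides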
# [9] = target: Luciferin 4-monooxygenase (Photinus pyralis) (UniProt P08659); experiment: firefly luciferase enzyme inhibitors, primary screen, biochemical, luminescence, purified enzyme, 2006 set (AID 1141); settings: SteadyGlo luminescence, 30 min, higher = more signal, called active from +8 up or from −8 down;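 further: cell-free assay with purified firefly luciferase at 100 ng per well in PBS; test concentration not given here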
# [10] = tested on: Wnt5a (protein binding on small-molecule microarray); experiment: Wnt5a binders on small-molecule microarray, primary screen, biophysical, 635/667 nm fluorescence (AID 1142); settings: 635 nm fluorescence, higher = more signal;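 further: fluorescence read at 667 nm with signal to noise per printed feature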
# [11] = cell viability in Huh7 cells, primary screen, cytotoxicity control for HCV replication inhibitor project, CellTiter-Glo luminescence, basal, 48 h (AID 1143); settings: Huh7 HCV replicon, higher = more signal, called active from +8 up or from −8 down;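 further: Huh7 hepatoma cells carrying a hepatitis C replication reporter with no stimulus; test concentration not given here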
# [12] = P. aeruginosa biofilm formation inhibitors, primary screen, PAO1 strain, BacTiter-Glo luminescence, LB-PBS (AID 1144); settings: 12 h, higher = more signal
# [13] = CREB reporter modulators without forskolin, primary screen, cell-based, PC12, CRE-LacZ reporter, unstimulated (AID 1145); settings: no forskolin, luminescence, 4.5 h, higher = more signal, called active from +8 up or from −8 down
# [14] = CREB reporter modulators under forskolin, primary screen, cell-based, PC12, CRE-LacZ reporter, forskolin-stimulated (AID 1146); settings: luminescence, 4.5 h, higher = more signal, called active from +8 up or from −8 down;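 further: PC12 cells with 6xCRE LacZ reporter stimulated by forskolin 10 µM; beta-galactosidase reporter signal reflecting CREB driven transcription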
# [15] = target: Streptavidin (Streptomyces avidinii) (UniProt P22629); experiment: streptavidin binders on small-molecule microarray, primary screen, artefact control for SMM compound annotation, biophysical, 635/667 nm fluorescence (AID 1147); settings: streptavidin binding, higher = more signal;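 further: signal reflects streptavidin binding to arrayed compounds as a control protein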
# [16] = small-molecule binders of probe aInhba, primary screen, biochemical, small-molecule microarray, 635/667 nm fluorescence (AID 1148); settings: higher = more signal;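 further: score merges 667nm spot fluorescence with signal-to-noise for antibody binding to printed compounds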
# Torsin-1A (Homo sapiens) [17] = target: Torsin-1A (Homo sapiens) (UniProt O14656); experiment: torsin A binders from cell lysate, primary screen, small-molecule microarray, wild-type, 635/667 nm (AID 1149); settings: COS7 hTOR1A-WT lysate, 635 nm fluorescence, higher = more signal
# Torsin-1A (Homo sapiens) [18] = target: Torsin-1A (Homo sapiens) (UniProt O14656); experiment: small-molecule binders of mutant TOR1A in lysate, primary screen, cell lysate, small-molecule microarray, COS7 lysate, 635/667 nm fluorescence (AID 1150); settings: COS7 hTOR1A mutant lysate, 635 nm fluorescence, higher = more signal;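 further: score pools 667 nm emission and signal to noise measuring lysate protein binding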
# [19] = tested on: Sonic hedgehog protein (Shh); experiment: small-molecule binders of Shh protein, primary screen, biochemical, small-molecule microarray, 635/667 nm fluorescence (AID 1151); settings: small-molecule microarray binding, 635 nm fluorescence; higher = more signal;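 further: Shh protein binding to compounds spotted on small-molecule microarray slides; score combines spot fluorescence intensity with signal-to-noise across triplicate slides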
# Chain of Luciferin 4-monooxygenase (Photinus pyralis) (P08659 whole entry, looked up): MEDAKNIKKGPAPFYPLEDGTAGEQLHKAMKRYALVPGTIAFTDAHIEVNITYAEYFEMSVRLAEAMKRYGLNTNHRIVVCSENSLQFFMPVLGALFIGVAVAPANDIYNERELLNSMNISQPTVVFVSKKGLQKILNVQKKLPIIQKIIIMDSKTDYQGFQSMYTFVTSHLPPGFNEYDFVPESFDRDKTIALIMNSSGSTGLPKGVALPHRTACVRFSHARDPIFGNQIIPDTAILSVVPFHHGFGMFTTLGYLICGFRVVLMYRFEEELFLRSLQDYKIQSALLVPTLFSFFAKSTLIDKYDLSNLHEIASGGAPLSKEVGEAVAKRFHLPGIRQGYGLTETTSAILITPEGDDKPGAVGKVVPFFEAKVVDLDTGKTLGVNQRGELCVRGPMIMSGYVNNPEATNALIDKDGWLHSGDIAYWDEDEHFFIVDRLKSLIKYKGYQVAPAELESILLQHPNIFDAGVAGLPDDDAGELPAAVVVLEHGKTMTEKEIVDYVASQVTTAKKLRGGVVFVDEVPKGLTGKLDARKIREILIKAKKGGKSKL
# Chain of Streptavidin (Streptomyces avidinii) (P22629 whole entry, looked up): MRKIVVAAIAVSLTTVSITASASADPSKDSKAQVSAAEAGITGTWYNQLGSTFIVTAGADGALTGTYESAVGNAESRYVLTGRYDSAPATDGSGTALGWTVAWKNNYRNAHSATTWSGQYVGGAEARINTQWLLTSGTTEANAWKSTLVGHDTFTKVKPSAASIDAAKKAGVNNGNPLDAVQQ
# Chain of Focal adhesion kinase 1 (Homo sapiens) (Q05397 whole entry, looked up): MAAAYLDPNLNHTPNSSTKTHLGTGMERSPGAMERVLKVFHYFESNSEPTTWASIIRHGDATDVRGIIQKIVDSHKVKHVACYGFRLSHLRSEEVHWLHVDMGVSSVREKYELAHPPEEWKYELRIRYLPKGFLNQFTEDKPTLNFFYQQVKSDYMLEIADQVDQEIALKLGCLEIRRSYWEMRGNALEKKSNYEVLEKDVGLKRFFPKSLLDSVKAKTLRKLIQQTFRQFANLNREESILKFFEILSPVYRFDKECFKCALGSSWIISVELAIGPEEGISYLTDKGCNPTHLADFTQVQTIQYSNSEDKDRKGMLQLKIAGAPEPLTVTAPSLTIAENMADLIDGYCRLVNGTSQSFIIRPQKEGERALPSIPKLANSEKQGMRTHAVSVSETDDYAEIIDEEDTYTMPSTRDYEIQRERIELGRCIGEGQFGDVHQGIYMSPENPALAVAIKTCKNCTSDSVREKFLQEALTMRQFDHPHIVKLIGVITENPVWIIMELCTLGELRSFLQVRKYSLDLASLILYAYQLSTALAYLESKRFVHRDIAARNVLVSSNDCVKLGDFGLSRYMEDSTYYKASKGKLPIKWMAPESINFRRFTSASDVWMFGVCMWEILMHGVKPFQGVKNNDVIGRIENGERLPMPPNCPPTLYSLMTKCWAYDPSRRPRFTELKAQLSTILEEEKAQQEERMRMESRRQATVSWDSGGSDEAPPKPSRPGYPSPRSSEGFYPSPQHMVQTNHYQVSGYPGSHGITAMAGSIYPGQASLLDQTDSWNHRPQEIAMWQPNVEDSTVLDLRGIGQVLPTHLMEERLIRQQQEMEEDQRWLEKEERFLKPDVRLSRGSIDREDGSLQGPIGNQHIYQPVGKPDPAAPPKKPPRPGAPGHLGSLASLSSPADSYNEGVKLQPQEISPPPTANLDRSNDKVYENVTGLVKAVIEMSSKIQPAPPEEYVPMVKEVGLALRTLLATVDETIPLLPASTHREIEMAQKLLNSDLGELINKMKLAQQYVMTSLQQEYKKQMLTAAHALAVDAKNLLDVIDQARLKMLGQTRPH
# Chain of Fibroblast growth factor 2 (Homo sapiens) (P09038 whole entry, looked up): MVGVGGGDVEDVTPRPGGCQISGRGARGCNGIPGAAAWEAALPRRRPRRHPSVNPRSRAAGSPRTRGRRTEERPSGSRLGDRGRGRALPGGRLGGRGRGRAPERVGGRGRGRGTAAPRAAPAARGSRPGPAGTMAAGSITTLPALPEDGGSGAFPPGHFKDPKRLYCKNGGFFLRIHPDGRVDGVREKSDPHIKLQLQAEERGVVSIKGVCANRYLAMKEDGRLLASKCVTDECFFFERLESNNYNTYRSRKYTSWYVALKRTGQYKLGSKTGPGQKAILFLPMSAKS
# Chain of Follistatin (Homo sapiens) (P19883 whole entry, looked up): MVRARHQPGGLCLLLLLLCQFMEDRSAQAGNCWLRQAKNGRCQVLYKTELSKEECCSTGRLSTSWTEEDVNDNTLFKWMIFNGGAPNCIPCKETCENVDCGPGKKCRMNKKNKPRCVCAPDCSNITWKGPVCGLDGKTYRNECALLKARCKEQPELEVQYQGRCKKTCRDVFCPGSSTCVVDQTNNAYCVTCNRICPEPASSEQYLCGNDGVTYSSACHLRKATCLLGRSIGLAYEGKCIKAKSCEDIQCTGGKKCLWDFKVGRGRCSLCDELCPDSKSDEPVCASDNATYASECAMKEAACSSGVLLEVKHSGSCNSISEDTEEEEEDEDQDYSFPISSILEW
# Chain of Torsin-1A (Homo sapiens) (O14656 whole entry, looked up): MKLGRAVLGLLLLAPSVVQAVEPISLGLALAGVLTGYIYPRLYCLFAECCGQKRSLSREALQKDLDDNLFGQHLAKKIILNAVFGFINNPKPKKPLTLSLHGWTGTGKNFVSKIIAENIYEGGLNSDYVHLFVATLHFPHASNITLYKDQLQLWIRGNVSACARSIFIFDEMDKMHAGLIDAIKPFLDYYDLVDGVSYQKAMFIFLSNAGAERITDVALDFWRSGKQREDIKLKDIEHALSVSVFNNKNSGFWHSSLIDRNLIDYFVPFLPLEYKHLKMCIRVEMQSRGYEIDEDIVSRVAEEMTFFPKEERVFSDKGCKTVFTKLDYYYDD
Structure (SMILES),composite z-score [1],composite z-score [2],composite z-score [3],composite z-score [4],composite z-score [5],composite z-score [6],z-score [7],composite z-score (Lefty1),composite z-score [8],z-score [9],composite z-score [10],z-score [11],z-score [12],z-score [13],z-score [14],composite z-score [15],composite z-score [16],composite z-score (Torsin-1A (Homo sapiens) [17]),composite z-score (Torsin-1A (Homo sapiens) [18]),composite z-score [19]
O=C1c2ccccc2[C@](Cc2ccccc2I)(C(=O)NCC(F)(F)F)[C@H](c2ccc(CO)cc2)N1C1CCCCC1,1.64,1.21,-0.003,0.964,0.846,0.18,2.17,0.289,0.856,-1.61 (inactive),0.2,-0.772 (inactive),1.01 (inactive),0.324 (inactive),2.63 (inactive),1.1,0.029,0.365,0.936,0.176
CCCCCCc1nc(-c2cc(C)c(OC)c(C)c2)c(C)c2c1[Si](C(C)C)(C(C)C)OC2,-0.351,0.0093,0.126,-0.273,0.204,-0.18,-0.522,0.195,-0.496,0.325 (inactive),0,-3.03 (inactive),-0.892 (inactive),0.148 (inactive),-0.101 (inactive),0.273,-0.128,0.0704,-1.06,0.186
C[C@]1(C(=O)NC2CC2)c2ccccc2C(=O)N(Cc2ccccc2)[C@H]1c1ccc(CO)cc1,-1.12,-1.29,0.874,-2.17,-0.271,-0.517,-0.153,-1.5,-1.15,-0.347 (inactive),-0.228,-4.5 (inactive),-0.483 (inactive),0.0279 (inactive),-0.957 (inactive),-0.854,0.0028,0.249,-0.489,-1.3
COCCCNC(=O)[C@]1(CCS(=O)(=O)c2ccccc2)N=C(c2ccc(OCCCO)cc2)O[C@@H]1c1ccccc1N=[N+]=[N-],2.09,1.22,-0.0436,0.996,0.794,-0.138,0.789,-0.279,1.13,-10.1 (active),1.02,-2.78 (inactive),2.09 (inactive),0.297 (inactive),-1.27 (inactive),1.31,-0.0907,0.602,0.441,-0.498
COc1ccc(C(O)C2C=CC3C(=O)N(c4ccccc4)C(=O)C3N2Nc2ccc([N+](=O)[O-])cc2)cc1 (stereo not given),2.11,1.24,0.961,1.01,0.848,-0.246,0.103,-0.344,1.14,0.732 (inactive),0.516,-0.474 (inactive),0.403 (inactive),0.182 (inactive),-0.298 (inactive),0.789,1.18,0.0294,0.874,-0.397
O=C1NC(=O)C2C1C=CC(C(O)c1c(F)cccc1Cl)N2Nc1ccc(Cl)cc1Cl (stereo not given),1.23,1.2,1.6,0.296,-0.0649,-0.891,-1.15,-0.507,1.31,0.231 (inactive),0.275,-1.37 (inactive),-0.159 (inactive),0.632 (inactive),-0.524 (inactive),1.23,0.414,0.465,1.27,-0.854
COC(=O)CCCCCCC(=O)Nc1ccc(NC(=O)CCCC[P+](c2ccccc2)(c2ccccc2)c2ccccc2)cc1,0.703,0.289,-0.507,-0.722,1.01,0.626,0.679,1.23,0.0334,1.3 (inactive),0.38,-0.238 (inactive),-0.873 (inactive),0.575 (inactive),-1.85 (inactive),0.352,-0.0645,0.463,0.28,1.89
COc1ccccc1CN1C(=O)c2ccccc2[C@@]2(Cc3ccccc3N(CC(F)(F)F)C2=O)[C@@H]1c1ccc(CO)cc1,-0.0478,0.232,0.205,0.049,0.666,0.731,-0.0896,0.292,-0.0716,0.962 (inactive),0.0586,0.338 (inactive),0.126 (inactive),1.24 (inactive),-0.173 (inactive),0.276,0.173,-0.116,-0.33,0.53
C=CCOC(=O)[C@H]1[C@@H]2C(=O)O[C@@H](c3ccccc3)[C@@H](c3ccccc3)N2[C@@H](c2ccc(OCCOC(=O)[C@H]3C[C@H]4C(=O)N[C@@H](CC(C)C)C(=O)N4[C@H]3c3cccc(OCCO)c3)cc2)[C@]12C(=O)Nc1ccc(I)cc12,2,1.18,0.84,0.452,1.36,1.71,-0.175,1.22,0.437,-1.48 (inactive),0.725,0.0478 (inactive),0.568 (inactive),0.411 (inactive),-0.368 (inactive),0.205,-0.154,0.644,0.908,1.73
N#Cc1ccc(NN2C(C(O)c3ccc(F)cc3)C=CC3C(=O)N(c4ccccc4)C(=O)C32)cc1 (stereo not given),1.57,0.57,0.171,0.797,0.0089,0.866,0.324,-0.577,0.94,0.646 (inactive),0.0035,0.632 (inactive),-0.377 (inactive),0.629 (inactive),0.521 (inactive),0.945,-0.0791,0.0271,-0.0504,-0.304

# Source: PubChem BioAssay
